The values below come from PubChem BioAssay.

Calls of active or inactive are those of the source. Unless noted, the rule behind the calls is not given here.

Assay [1] concerns XIP peptide (Xip251-270) binding. In words: XIP fragment 251-270 binding compounds – biochemical, small-molecule microarray, fluorescence 635/667 nm, 0.1 µg/mL protein, primary screen (AID 1182). The settings on record: fluorescent protein binding, 635 nm, higher = more signal, called active from +8 up or from −8 down.
For assay [2], the system named is XIP peptide (Xip251-270). In words: compounds binding XIP fragment 251-270 – biochemical, small-molecule microarray, fluorescence 635/667 nm, 0.5 µg/mL protein, primary screen (AID 1183). The settings on record: fluorescence 635 nm, higher = more signal.
Assay [3] is described as follows: blood-stage malaria parasite viability loss – strain 3D7, DAPI fluorescence, 100 nL, primary screen (AID 1184).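 Note: parasites grown inside human red blood cells in medium with human serum.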 The note with it: P. falciparum 3D7 growth, 3 d, higher = more signal.
The target of assay [4] is Homeobox protein Hox-A13 (Mus musculus) (UniProt Q62424). In words: disruptors of Hoxa13 oligonucleotide interaction – biochemical, fluorescence polarization, labeled oligonucleotide, primary screen (AID 1185). The settings on record: Hoxa13:DNA binding, 15 min, higher = more signal, called active from +8 up or from −8 down.
Chain of Homeobox protein Hox-A13 (Mus musculus) (Q62424 whole entry, looked up): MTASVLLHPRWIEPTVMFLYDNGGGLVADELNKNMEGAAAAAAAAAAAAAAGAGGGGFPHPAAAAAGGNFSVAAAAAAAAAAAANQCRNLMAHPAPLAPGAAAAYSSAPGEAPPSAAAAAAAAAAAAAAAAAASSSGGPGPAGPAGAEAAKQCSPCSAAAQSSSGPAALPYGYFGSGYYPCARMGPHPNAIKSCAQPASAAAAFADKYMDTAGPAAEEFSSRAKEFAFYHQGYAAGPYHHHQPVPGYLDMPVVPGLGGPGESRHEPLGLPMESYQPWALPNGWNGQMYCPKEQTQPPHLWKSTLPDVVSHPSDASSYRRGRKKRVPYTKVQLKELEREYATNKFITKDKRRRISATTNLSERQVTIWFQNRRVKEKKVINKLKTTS
The nature of assay [5]: blockers of DNA damage checkpoint Chk1 activation – imaging, HeLa, hydroxyurea, phospho-Chk1 antibody, percent positive cells, primary screen (AID 1186). The settings on record: hydroxyurea-induced phospho-Chk1 immunofluorescence imaging, higher = more signal.
A short description of assay [6]: blockers of DNA damage checkpoint Chk1 activation – imaging, HeLa, hydroxyurea, phospho-Chk1 nuclear intensity, primary screen (AID 1187). The settings on record: hydroxyurea-induced phospho-Chk1 immunofluorescence imaging, higher = more signal.

For the molecule `COc1cc2c(cc1O)C(C)N(Cc1ccc([N+](=O)[O-])o1)CC2` (configuration not stated), the figures for the composite z-score in assay [1] and in assay [2] were 0.563 (inactive) and 0.962, respectively. Moreover, the z-score in assay [3] is -1.2; in assay [4], -6.22 (inactive); in assay [5], 0.0111 (inactive); in assay [6] it was 0.264 (inactive).

Take `CCOC(=O)C[C@H]1[C@H](OC(=O)Cc2ccc3c(c2)OCO3)[C@@H](NC(=O)CC(C)C)c2cc(OCCCO)ccc2N1C(=O)Cc1ccc(OC)cc1`: the composite z-score in assay [1] was -0.107 (inactive); in assay [2] it was -0.311. For the same molecule, the z-score is 0.0373 in assay [3], -3.35 (inactive) in assay [4], -0.839 (inactive) in assay [5] and -0.401 (inactive) in assay [6].

As for `CCOc1cc(C(O)C2C=CC3C(=O)N(C)C(=O)C3N2Nc2ccccc2)ccc1O` (configuration not stated), the composite z-score in assay [1] is 0.705 (inactive); in assay [2] it was 0.273. In addition, the z-score was -0.211 in assay [3], -2.42 (inactive) in assay [4], -0.0768 (inactive) in assay [5] and -0.677 (inactive) in assay [6].

`O=C(CS)NCCCCCCNC(=O)[C@H]1C[C@H]2C(=O)N[C@@H](Cc3ccccc3)C(=O)N2[C@H]1c1ccc(O)cc1`: the composite z-score was 0.398 (inactive) in assay [1] and 0.849 in assay [2]. The z-score in assay [3] was -0.0607; in assay [4], -1.23 (inactive); in assay [5], -0.836 (inactive); in assay [6], -0.555 (inactive).

Take `N#Cc1ccc(C(O)C2C=CC3C(=O)N(c4ccccc4)C(=O)C3N2Nc2ccccc2)cc1` (configuration not stated): the composite z-score in assay [1] was 0.294 (inactive); in assay [2] it was 0.108. For the same molecule, the z-score was -0.605 in assay [3], -1.94 (inactive) in assay [4], -0.18 (inactive) in assay [5] and -0.383 (inactive) in assay [6].

For the molecule `CC(C)(C)N1CC=CC23O[C@@H]4C=CCCOC(=O)C4[C@H]2C(=O)N(CCO)[C@@H]3C1=O` (some centres not stated), the composite z-score was -0.692 (inactive) in assay [1] and -0.421 in assay [2]. Further, the z-score was -0.175 in assay [3], -4.92 (inactive) in assay [4], 0.0024 (inactive) in assay [5] and -0.528 (inactive) in assay [6].

For the molecule `COC(=O)[C@@]1(Cc2ccccc2)[C@H]2c3cc(C(=O)N(C)C)n(CCN4CNCC4=O)c3C[C@H]2CN1C(=O)c1ccccc1`, the composite z-score in assay [1] was 0.858 (inactive); in assay [2], 1.01. The z-score in assay [3] is -0.17; in assay [4], -2.94 (inactive); in assay [5] it was -0.232 (inactive); in assay [6] it was -0.33 (inactive).

For `O=C1O[C@@H](c2ccccc2)[C@@H](c2ccccc2)N2[C@@H](c3ccc(O)cc3)[C@]3(C(=O)Nc4ccc(C#CC5(O)CCCCCC5)cc43)[C@@H](C(=O)NC[C@H](O)c3ccccc3)[C@H]12`, the composite z-score in assay [1] is 0.0382 (inactive); in assay [2] it was 0.691. The z-score is -0.627 in assay [3], -3.55 (inactive) in assay [4], 0.206 (inactive) in assay [5] and 0.345 (inactive) in assay [6].

For `CCCCCCCCCCC(O)C1C=CC2C(=O)N(C)C(=O)C2N1NC(=O)OC(C)(C)C` (configuration not stated), the composite z-score is 0.0658 (inactive) in assay [1] and 0.502 in assay [2]. Besides, the z-score is -0.451 in assay [3], -2.93 (inactive) in assay [4], 1.91 (inactive) in assay [5] and 1.4 (inactive) in assay [6].

With `[N-]=[N+]=NCc1ccccc1[C@H]1OC(c2ccc(OCCCO)cc2)=N[C@@]1(CCS(=O)(=O)c1ccccc1)C(=O)NCC(O)CO` (some centres not stated), the composite z-score in assay [1] was 1.2 (inactive); in assay [2] it was 0.781. The z-score in assay [3] was -2.41; in assay [4], -2.82 (inactive); in assay [5], -0.0433 (inactive); in assay [6] it was 0.0231 (inactive).

As to `COCCCNC(=O)[C@]1(CCS(=O)(=O)c2ccccc2)N=C(c2ccc(OCCCO)cc2)O[C@@H]1c1ccccc1N=[N+]=[N-]`, the composite z-score in assay [1] is 1.26 (inactive); in assay [2], 0.731. Further, the z-score in assay [3] was -2.4; in assay [4] it was -3.71 (inactive); in assay [5], -0.198 (inactive); in assay [6] it was -0.266 (inactive).

For `COc1ccc([Si](C)(C)[C@@H]2[C@@H](CC(=O)N3Cc4ccccc4C[C@H]3CO)O[C@]3(C(=O)N(C)c4ccccc43)[C@H]2C)cc1`, the figures for the composite z-score in assay [1] and in assay [2] were 0.176 (inactive) and 0.773, respectively. The z-score was -2.74 in assay [3], -6.03 (inactive) in assay [4], -1.6 (inactive) in assay [5] and -0.901 (inactive) in assay [6].

Turning to `CN(C)CCCNC(=O)[C@@]1(C)c2ccccc2C(=O)N(Cc2ccccc2)[C@H]1c1ccc(CO)cc1`, the composite z-score in assay [1] is -0.328 (inactive); in assay [2], -0.711. The z-score in assay [3] was -0.649; in assay [4], -2.18 (inactive); in assay [5], 0.559 (inactive); in assay [6], 0.749 (inactive).

On to `C=C(C)C1CCC(C(O)C2C=CC3C(=O)N(C)C(=O)C3N2N2CCCCC2)CC1` (configuration not stated), for which the values for the composite z-score in assay [1] and in assay [2] were 0.763 (inactive) and 0.622, respectively. Moreover, the z-score in assay [3] is -0.122; in assay [4], -5.66 (inactive); in assay [5] it was 0.692 (inactive); in assay [6], 0.133 (inactive).

As for `CC(CO)N1C(=O)[C@@H]2[C@H]3C(=O)OCC=C[C@H]3OC23C=CCN(C(C)(C)C)C(=O)[C@@H]13` (some centres not stated), the composite z-score in assay [1] is -0.316 (inactive); in assay [2], 0.0576. Also, the z-score in assay [3] is 0.293; in assay [4], -5.22 (inactive); in assay [5], 0.0116 (inactive); in assay [6], -0.602 (inactive).

Consider `CCCCCCCCCCC(O)C1C=CC2C(=O)N(C)C(=O)C2N1Nc1ccc([N+](=O)[O-])cc1[N+](=O)[O-]` (configuration not stated), for which the composite z-score in assay [1] was -0.0993 (inactive); in assay [2], 0.464. Moreover, the z-score in assay [3] was 0.625; in assay [4], -3.99 (inactive); in assay [5], 0.496 (inactive); in assay [6] it was -0.12 (inactive).

For the molecule `[N-]=[N+]=Nc1ccccc1C[C@]1(C(N)=O)N=C(c2ccc(OCCCO)cc2)O[C@H]1c1ccccc1N=[N+]=[N-]`, the results for the composite z-score in assay [1] and in assay [2] were 0.635 (inactive) and 0.756, respectively. Besides, the z-score in assay [3] is -2.65; in assay [4] it was -5.32 (inactive); in assay [5] it was -0.433 (inactive); in assay [6], -0.683 (inactive).

On to `CCOC(=O)c1ccc(NC(=O)O[C@H]2[C@H](OC(=O)Nc3ccc4c(c3)OCO4)[C@H](OC(=O)Nc3ccc4c(c3)OCO4)[C@@H](OC)O[C@@H]2CO)cc1`, for which the composite z-score is 1.4 (inactive) in assay [1] and 0.863 in assay [2]. For the same molecule, the z-score was -2.28 in assay [3], -6.83 (inactive) in assay [4], -0.306 (inactive) in assay [5] and 0.101 (inactive) in assay [6].

Turning to `CN1C(=O)C2C=CC(C(O)c3ccc(F)cc3)N(Nc3ccccc3)C2C1=O` (configuration not stated), the composite z-score in assay [1] was 0.477 (inactive); in assay [2], 0.466. Moreover, the z-score in assay [3] is -0.102; in assay [4], -2.9 (inactive); in assay [5], 0.264 (inactive); in assay [6], -0.232 (inactive).

With `O=C1C2C=CC(C(O)c3ccc(Br)cc3)N(Nc3ccccc3F)C2C(=O)N1c1ccccc1` (configuration not stated), the composite z-score was 0.197 (inactive) in assay [1] and 0.704 in assay [2]. The z-score was -0.133 in assay [3], -2.41 (inactive) in assay [4], -0.863 (inactive) in assay [5] and -0.909 (inactive) in assay [6].

For `CCC(CC)C(O)C1C=CC2C(=O)N(c3ccccc3)C(=O)C2N1Nc1ccc(C(C)C)cc1` (configuration not stated), the figures for the composite z-score in assay [1] and in assay [2] were 0.0969 (inactive) and 0.586, respectively. In addition, the z-score in assay [3] was -0.615; in assay [4] it was -3.2 (inactive); in assay [5], -0.681 (inactive); in assay [6], -0.765 (inactive).

As for `CC(C)C(=C=CC[C@H](O)c1cccc(OCCO)c1)C[C@H](O)c1cc(Cl)cc(Cl)c1O`, the composite z-score in assay [1] was -0.41 (inactive); in assay [2], 0.594. The z-score is -0.487 in assay [3], -4.22 (inactive) in assay [4], -0.568 (inactive) in assay [5] and 0.228 (inactive) in assay [6].
